This note sets out measurements from the supplement of paper PMC3334620.

The full ranking holds about 33,000 sequences; the median of “E-score (-0.5 to 0.5)” is about -0.01, and the highest 2% start at about 0.26. The list comes from a sample in which the highest values are over-represented; it also holds similar and randomly drawn sequences.

UniProt P13574, sequence (P13574 whole entry, the tested form may be a part): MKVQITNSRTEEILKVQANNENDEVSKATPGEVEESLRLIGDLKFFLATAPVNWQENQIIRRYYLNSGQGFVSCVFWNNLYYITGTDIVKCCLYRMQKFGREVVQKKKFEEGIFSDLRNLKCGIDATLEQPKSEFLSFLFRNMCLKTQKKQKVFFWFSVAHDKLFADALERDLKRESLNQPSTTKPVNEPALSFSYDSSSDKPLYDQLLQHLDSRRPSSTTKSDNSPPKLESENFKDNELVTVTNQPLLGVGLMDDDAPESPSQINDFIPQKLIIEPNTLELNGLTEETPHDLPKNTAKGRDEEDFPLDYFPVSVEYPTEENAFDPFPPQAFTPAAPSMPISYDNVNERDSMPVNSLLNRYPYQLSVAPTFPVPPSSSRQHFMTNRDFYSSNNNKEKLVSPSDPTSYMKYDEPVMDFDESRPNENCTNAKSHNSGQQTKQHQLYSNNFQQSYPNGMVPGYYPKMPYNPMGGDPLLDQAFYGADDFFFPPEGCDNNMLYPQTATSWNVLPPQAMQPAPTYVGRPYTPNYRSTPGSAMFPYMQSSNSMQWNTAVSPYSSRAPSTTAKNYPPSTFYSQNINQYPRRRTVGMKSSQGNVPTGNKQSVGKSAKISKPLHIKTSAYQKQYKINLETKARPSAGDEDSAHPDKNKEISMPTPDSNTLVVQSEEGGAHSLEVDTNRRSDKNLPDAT

The target of the test is Ste12 (UniProt P13574). Nature of the test: PBM E-score (8-mer binding enrichment) (E-score (-0.5 to 0.5)); higher = stronger / more preferred TF binding. Particulars: protein concentration: 200 nM; construct: GST-DNA-binding domain. On the procedure:
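Universal 'all 10-mer' protein binding microarrays (Agilent AMADID 015681) probed with GST-tagged S. cerevisiae TFs (full-length or DBD) made by in vitro transcription/translation (PURExpress), about 100-200 nM. Bound TF was detected with fluorescent anti-GST. Each ungapped 8-mer (which stands for itself and its reverse complement) is scored by the PBM enrichment score (E-score), a modified Wilcoxon-Mann-Whitney statistic from -0.5 to +0.5, computed with the Universal PBM Analysis Suite. Scale: above 0.35 generally sequence-specific binding.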
AACAAATT: the “PBM E-score” value is 0.268.
Turning to ACTAATAG, the “PBM E-score” value is 0.0525.
The value for ACAAATTG was 0.177.
The value for GTCCAAAC was 0.0248; that for CTCATTAA was 0.111.
The figure for GAAAACAA is 0.197.
In the case of ATTAATTC, the “PBM E-score” value came to 0.308.
The figure for ATACTCGG is -0.0182; for CCAAAACG it is 0.254; for CAAAGAAA it is 0.214.
The figure for AAGGTTTC is 0.148; for CCAGCAAG it is -0.148; for GTAGATCA it is 0.023.
The figure for AACCTAAA is 0.324; for ATTCGAAA it is 0.286; for CAAAAAAG it is 0.159.
Consider AACGTTTG, for which the “PBM E-score” value stood at 0.0498.
The value for AATACAAT was 0.0948.
The value for ACGTTTCC was -0.0394.
The value for AAGTAAAT was 0.261; that for GTTTAAAA was 0.3; that for CATAAAAG was 0.0283.
In the case of CTCGTGAC, the “PBM E-score” value is 0.0961.
The value for AATCTAGG was 0.0839.
As to ACCCAGGT, the “PBM E-score” value was -0.218.
The value for ATCAAGCA was 0.0192.
On to CACTATGG, for which the “PBM E-score” value stood at -0.0915.
Consider ATCAAAAA, for which the “PBM E-score” value is 0.316.
The value for CGGAAAAG was 0.0439; that for TTACCCAA was 0.0694.
Consider GTGAGACA, for which the “PBM E-score” value worked out at 0.256.
The value for CTGTGCAA was -0.101; that for ACATCTAA was 0.114; that for ACCTTTGA was 0.0506.
In the case of CTTACAAA, the “PBM E-score” value turned out to be 0.143.
The value for CGTTCGCA was -0.119.
The figure for CGCGGCGA is 0.126; for CACCGTGC it is 0.131; for CTTAATAC it is 0.207.
The value for CAACACGC was -0.247.
On to ATTGTTAC, for which the “PBM E-score” value amounted to 0.297.
GAATGAGA: the “PBM E-score” value is -0.00579.
The figure for GAAAGCTC is -0.201; for ACTGTGAA it is 0.27; for ACTGAAAA it is 0.101.
On to ACCTAAAT, for which the “PBM E-score” value stood at 0.11.
The value for GCTTACTA was 0.00559; that for ACAAAATC was 0.291.
The figure for ATTTTATA is 0.199; for CGGGTTTA it is 0.304.
The figure for ACATTAAA is 0.196; for AAGGATAA it is -0.00803.
Turning to ACGCGCGC, the “PBM E-score” value came out at 0.122.
The value for ATACGATC was 0.157.
The value for GAGATCTC was -0.14; that for ACATGAAA was 0.283; that for GAACAACC was 0.00021.
With ACATTTTG, the “PBM E-score” value was found to be 0.0789.
The value for AAAATTTT was 0.311.
The figure for AAAAGTGT is 0.0304.
The value for ACGAAAAC was 0.25; that for AGACGCGG was 0.0721; that for GGTCCATA was -0.111.
On to ACTGAGGG, for which the “PBM E-score” value was -0.101.
For CAATACAG, the “PBM E-score” value came to -0.115.
Turning to CGTTTCGC, the “PBM E-score” value stood at 0.296.
The figure for ACCCCGCC is 0.41; for CTACCTTA it is -0.00289.
The value for ACCAGTTC was 0.0206.
The figure for GCTAACCC is -0.192; for AAACAGTG it is 0.309.
With TTAACTAA, the “PBM E-score” value was 0.221.
The figure for GCTTCCAC is -0.11; for ATACACAA it is 0.283; for GAAACATA it is 0.433.
For the sequence GCCACCCA, the “PBM E-score” value was -0.106.
The figure for CAACCGCG is 0.0561.
The value for ACCTAACG was -0.137.
The value for CCCCTCCA was 0.246.
Consider CGAATACA, for which the “PBM E-score” value stood at 0.0383.
The value for AATTGCAT was 0.0393; that for ATCTTATA was 0.0647; that for CTGAGAAC was 0.0658.
In the case of TGAAAACA, the “PBM E-score” value is 0.162.
The figure for ACATTTAA is 0.32.
The figure for TAACCCGA is -0.0489.
The value for CGTTTCTC was 0.0338; that for CATCCAGA was -0.00655.
Regarding AGATACAA, the “PBM E-score” value is 0.135.
GCATATCA: the “PBM E-score” value was determined as 0.0522.
The value for CGTCACCC was 0.0725; that for TATTTTCA was 0.201.
With CGGTTTCC, the “PBM E-score” value is 0.1.
The value for GAAATATA was 0.284; that for CATGAAAC was 0.484.
